Measurements from PubChem BioAssay (Tox21).
Values without a mark were called inactive. Records with an inconclusive call do not appear. A call without a number means that no potency is given here. Active and inactive are the calls of the source. Unless noted, calls come from the whole dose curve.

Key:
[1] = Nuclear factor erythroid 2-related factor 2/antioxidant responsive element (Nrf2/ARE) small molecule agonists: qHTS cell viability counter screen in human keratinocytes (AID 1919968; active = well fitted curve in the direction sought with a large enough effect in the repeat runs; an effect the other way counts as inactive or inconclusive; note: nearly all actives have a fitted effect of over 55% in size; note: potency is the fitted concentration of half-maximal effect)
How it was run: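 Cells of the KeratinoSens line were plated at 1,500 per well and left for 5 h before compound transfer from DMSO stocks. After a 23 h incubation (37 C, 5% CO2), CellTiter-Fluor was added. Signal was taken as fluorescence intensity 1 h later.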

[2] = Nuclear factor erythroid 2-related factor 2/antioxidant responsive element (Nrf2/ARE) small molecule agonists: luciferase reporter gene qHTS assay in human keratinocytes (AID 1919969); note: nearly all actives have a fitted effect of over 35% in size
[3] = G protein-coupled receptor (GPCR) small molecule agonists, calcium flux assay: HEK293 wild type cell line counter screen (AID 1920065)
How it was run: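 Tox21 10K compounds, 15 concentrations each in triplicate, pin-transferred in DMSO onto dye-loaded cells; kinetic read at 480/540 nm for 3 min, 1 s intervals.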

[4] = p53 small molecule agonists, cell-based qHTS assay with human liver microsomes: qHTS cell viability counter screen (AID 1963579); note: nearly all actives have a fitted effect of over 45% in size; note: potency is the fitted concentration of half-maximal effect
How it was run: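 Cells carrying the p53 response-element beta-lactamase reporter are treated for 16 h at 37 C with test compounds in the presence of human liver microsomes and NADPH (both 0.5 mg/mL final); ATP-based CellTiter-Glo luminescence then reports viability.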

[5] = p53 small molecule agonists, cell-based qHTS assay: qHTS cell viability counter screen (AID 1963581); note: nearly all actives have a fitted effect of over 45% in size
How it was run: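 ATP content measured by luminescence in HCT-116 p53RE-bla cells treated 16 h at 37 C, same wells as the reporter screen.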

[6] = p53 small molecule agonists, cell-based qHTS assay (AID 1963582; active = well fitted activation curve with a large enough effect in the signal ratio in the repeat runs, not every such curve was filed as active; the % refers to the signal ratio)
How it was run: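 16 h compound exposure (37 C) of p53 response element–bla cells, preceded by 5 h recovery at 37 C/5% CO2; read-out via LiveBLAzer B/G FRET substrate, 2 h RT, fluorescence intensity.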

[7] = target: 5-hydroxytryptamine receptor 2A (Homo sapiens) (UniProt P28223); test: 5-hydroxytryptamine receptor 2A (HTR2A) small molecule antagonists, cell-based qHTS assay (AID 1963586); note: nearly all actives have a fitted effect of over 45% in size; note: potency is the fitted concentration of half-maximal effect
How it was run: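 CHO cells stably expressing human HTR2A were plated for 18 h at 37 C, then loaded with calcium dye for 1 h. Compounds were preincubated 5 min at room temperature before DOI (4 nM solution) was added. Kinetic fluorescence was read for 3 min.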

[8] = target: Muscarinic acetylcholine receptor M1 (Homo sapiens) (UniProt P11229); test: Cholinergic receptor muscarinic 1 (CHRM1) small molecule antagonists, cell-based qHTS assay (AID 1963588); note: nearly all actives have a fitted effect of over 40% in size
How it was run: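 Compounds were tested at 15 concentrations in three independent runs. Dye-loaded CHRM1-CHO cells were exposed 5 min at room temperature before stimulation by acetylcholine added at 50nM. Intracellular calcium was read kinetically on FDSS for 3 min.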

[9] = target: Muscarinic acetylcholine receptor M1 (Homo sapiens) (UniProt P11229); test: Cholinergic receptor muscarinic 1 (CHRM1) small molecule agonists, cell-based qHTS assay (AID 1963589); note: nearly all actives have a fitted effect of over 35% in size
How it was run: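 Homogeneous fluorescence calcium flux, agonist mode. Human M1-expressing CHO cells; compound dosed at 15 concentrations, three independent runs; signal sampled every 1 sec.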

[10] = cAMP Responsive Elements (CRE) small molecule agonists, cell-based qHTS assay (AID 1963590)
How it was run: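 HEK 293T cells stably bearing CRE-bla were plated at 2,000 cells per well and rested 18 h. Compounds, positive controls or DMSO were added for 3 h at 37 C. LiveBLAzer B/G substrate was then loaded for 2 h at room temperature.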

[11] = target: Beta-2 adrenergic receptor (Homo sapiens) (UniProt P07550); test: Adrenergic beta2 receptor (ADRB2) small molecule antagonists, cell-based qHTS assay (AID 1963592); note: nearly all actives have a fitted effect of over 50% in size; note: potency is the fitted concentration of half-maximal effect
How it was run: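 Assay format: CHO-ADRB2 cells, 18-20hr seeding at 37C/5% CO2, then compound plus 1nM isoproterenol agonist mix for 0.5hr RT. Homogeneous time-resolved fluorescence cAMP detection after 1hr, expressed as 665/615 nm ratio.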

[12] = target: D(2) dopamine receptor (Homo sapiens) (UniProt P14416); test: Dopamine D2 receptor (DRD2) small molecule agonists, cell-based qHTS assay (AID 1963594); note: nearly all actives have a fitted effect of over 35% in size
How it was run: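 cAMP accumulation in DRD2-HEK293 cells measured by HTRF after 1 h detection; compounds added 10 min before NKH477 (200nM […]) forskolin-analogue stimulation, 30 min at room temperature, with Ro20-1724 present at 0.1 mM final.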

[13] = target: D(2) dopamine receptor (Homo sapiens) (UniProt P14416); test: Dopamine D2 receptor (DRD2) small molecule antagonists, cell-based qHTS assay (AID 1963595; active = well fitted inhibition curve with a large enough effect in the signal ratio in the repeat runs, with a control signal flat; the % refers to the signal ratio; note: potency is the fitted concentration of half-maximal effect)
How it was run: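 HEK293 cells stably expressing DRD2, preincubated with 0.1 mM Ro20-1724 and compounds 10 min, were stimulated with 200 nM NKH477 plus 12 nM quinpirole for 30 min at room temperature; cAMP measured by HTRF (665/620 nm).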

[14] = target: KiSS-1 receptor (Homo sapiens) (UniProt Q969F8); test: Human kisspeptin (KISS1R) small molecule agonists, calcium flux assay in KISS1R-HEK293 cells (AID 1920064; active = well fitted curve in the direction sought with a large enough effect in the repeat runs; an effect the other way counts as inactive or inconclusive)
How it was run: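 Cell line: HEK293, stable human KISS1R. Dye loading 1 h at 37 C after 18 h culture. Read: kinetic fluorescence, 480/540 nm, 3 min at 1 s intervals.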

[15] = p53 small molecule agonists, cell-based qHTS assay with human liver microsomes (AID 1963577)
How it was run: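 Compounds act here after metabolic activation: human liver microsomes and NADPH, both at 0.5 mg/mL final, were co-added to p53RE-bla cells. Incubation ran 16 h at 37 C, followed by LiveBLAzer detection.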

[16] = p53 small molecule agonists, cell-based qHTS assay with rat liver microsomes (AID 1963578)
How it was run: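 Read-out is beta-lactamase reporter fluorescence (LiveBLAzer, 2 h, room temperature, dark) in p53RE-bla cells treated 16 h at 37 C with compound, rat liver microsomes and NADPH, both 0.5 mg/mL final.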

[17] = p53 small molecule agonists, cell-based qHTS assay with rat liver microsomes: qHTS cell viability counter screen (AID 1963580); note: nearly all actives have a fitted effect of over 45% in size
How it was run: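 Cytotoxicity counter screen: intracellular ATP read by CellTiter-Glo luminescence in the p53 reporter wells. HCT-116 p53RE-bla cells were treated for 16 h at 37 C alongside rat liver microsomes and NADPH, each 0.5 mg/mL final.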

[18] = target: 5-hydroxytryptamine receptor 2A (Homo sapiens) (UniProt P28223); test: 5-hydroxytryptamine receptor 2A (HTR2A) small molecule agonists, cell-based qHTS assay (AID 1963587); note: nearly all actives have a fitted effect of over 30% in size
How it was run: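 Kinetic calcium-flux fluorescence (2 min, 1 sec intervals) after compound addition in agonist mode. HTR2A-CHO cells were cultured 18 h, then dye-loaded 1 h at 37 C.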

[19] = cAMP Responsive Elements (CRE) small molecule antagonists, cell-based qHTS assay (AID 1963591; active = well fitted inhibition curve with a large enough effect in the signal ratio in the repeat runs, not every such curve was filed as active; the % refers to the signal ratio)
How it was run: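 First, CRE-bla HEK293T cells settled 18 h at 37 C. Next, compound and 0.25 uM final NKH477 were applied for 3 h. Last, LiveBLAzer B/G substrate was loaded for 2 h at room temperature.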

Sequence of 5-hydroxytryptamine receptor 2A (Homo sapiens) (P28223 whole entry, looked up): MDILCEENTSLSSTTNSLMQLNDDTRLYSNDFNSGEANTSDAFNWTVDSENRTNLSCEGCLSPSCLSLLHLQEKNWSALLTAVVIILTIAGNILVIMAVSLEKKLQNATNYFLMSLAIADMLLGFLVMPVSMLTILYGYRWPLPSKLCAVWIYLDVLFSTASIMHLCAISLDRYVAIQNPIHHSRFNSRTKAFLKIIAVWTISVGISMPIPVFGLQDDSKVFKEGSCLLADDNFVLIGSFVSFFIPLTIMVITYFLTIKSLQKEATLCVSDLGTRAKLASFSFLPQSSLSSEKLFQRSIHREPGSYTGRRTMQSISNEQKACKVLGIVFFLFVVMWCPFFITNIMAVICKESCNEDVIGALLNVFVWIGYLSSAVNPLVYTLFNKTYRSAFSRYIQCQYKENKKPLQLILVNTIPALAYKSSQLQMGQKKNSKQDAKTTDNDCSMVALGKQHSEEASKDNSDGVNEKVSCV
Sequence of Beta-2 adrenergic receptor (Homo sapiens) (P07550 whole entry, looked up): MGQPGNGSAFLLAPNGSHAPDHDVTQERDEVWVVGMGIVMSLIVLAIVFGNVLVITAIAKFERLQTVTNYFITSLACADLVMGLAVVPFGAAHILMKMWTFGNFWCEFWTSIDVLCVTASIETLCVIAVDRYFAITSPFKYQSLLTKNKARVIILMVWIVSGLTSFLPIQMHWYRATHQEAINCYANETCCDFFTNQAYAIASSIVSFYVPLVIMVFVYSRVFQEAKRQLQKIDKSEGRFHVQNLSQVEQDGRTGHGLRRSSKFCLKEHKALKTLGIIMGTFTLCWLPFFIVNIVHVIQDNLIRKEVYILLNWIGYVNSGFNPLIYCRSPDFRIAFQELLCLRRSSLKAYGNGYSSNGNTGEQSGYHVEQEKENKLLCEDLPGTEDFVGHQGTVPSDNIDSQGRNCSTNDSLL
Sequence of Muscarinic acetylcholine receptor M1 (Homo sapiens) (P11229 whole entry, looked up): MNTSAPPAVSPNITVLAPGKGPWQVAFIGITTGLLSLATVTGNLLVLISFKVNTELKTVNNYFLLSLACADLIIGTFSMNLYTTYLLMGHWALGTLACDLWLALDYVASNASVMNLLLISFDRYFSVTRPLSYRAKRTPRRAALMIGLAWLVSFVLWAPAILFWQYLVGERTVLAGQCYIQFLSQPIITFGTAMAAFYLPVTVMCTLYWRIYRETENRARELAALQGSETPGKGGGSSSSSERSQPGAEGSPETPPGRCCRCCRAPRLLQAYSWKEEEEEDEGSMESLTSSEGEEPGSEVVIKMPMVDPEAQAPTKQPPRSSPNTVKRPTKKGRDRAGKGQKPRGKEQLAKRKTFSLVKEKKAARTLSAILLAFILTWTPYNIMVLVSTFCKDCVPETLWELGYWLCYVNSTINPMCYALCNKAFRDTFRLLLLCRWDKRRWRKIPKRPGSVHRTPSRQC
Sequence of D(2) dopamine receptor (Homo sapiens) (P14416 whole entry, looked up): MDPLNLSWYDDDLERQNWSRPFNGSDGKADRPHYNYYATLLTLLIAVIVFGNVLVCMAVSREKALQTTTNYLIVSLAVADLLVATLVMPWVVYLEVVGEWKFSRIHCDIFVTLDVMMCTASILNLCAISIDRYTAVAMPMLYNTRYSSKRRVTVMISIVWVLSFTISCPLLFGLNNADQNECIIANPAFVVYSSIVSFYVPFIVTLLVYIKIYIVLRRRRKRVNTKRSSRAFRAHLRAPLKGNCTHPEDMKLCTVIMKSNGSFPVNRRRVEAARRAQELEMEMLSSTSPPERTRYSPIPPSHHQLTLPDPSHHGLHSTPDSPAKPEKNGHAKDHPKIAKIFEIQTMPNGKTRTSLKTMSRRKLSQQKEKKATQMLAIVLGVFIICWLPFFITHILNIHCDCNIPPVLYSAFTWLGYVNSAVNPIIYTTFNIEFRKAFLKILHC
Sequence of KiSS-1 receptor (Homo sapiens) (Q969F8 whole entry, looked up): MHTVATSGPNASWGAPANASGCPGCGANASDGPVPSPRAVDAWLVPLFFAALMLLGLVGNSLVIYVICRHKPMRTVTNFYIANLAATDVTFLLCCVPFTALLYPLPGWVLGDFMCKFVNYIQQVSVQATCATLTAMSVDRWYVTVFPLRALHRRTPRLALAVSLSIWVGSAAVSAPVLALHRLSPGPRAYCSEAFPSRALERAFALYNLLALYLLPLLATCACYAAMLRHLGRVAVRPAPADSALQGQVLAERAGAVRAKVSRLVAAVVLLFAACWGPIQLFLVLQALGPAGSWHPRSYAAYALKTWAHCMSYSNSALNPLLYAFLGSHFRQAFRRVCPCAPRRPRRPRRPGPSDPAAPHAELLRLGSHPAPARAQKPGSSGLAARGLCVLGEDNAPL

SMILES | Potency [1] | Potency [2] | Potency [3] | Potency [4] | Potency [5] | Potency [6] | Potency [7] | Potency [8] | Potency [9] | Potency [10] | Potency [11] | Potency [12] | Potency [13] | Potency [14] | Potency [15] | Potency [16] | Potency [17] | Potency [18] | Potency [19]
O=S(=O)(O)c1ccc(Nc2nc(Nc3ccc(/C=C/c4ccc(Nc5nc(Nc6ccc(S(=O)(=O)O)cc6)nc(N(CCO)CCO)n5)cc4S(=O)(=O)O)c(S(=O)(=O)O)c3)nc(N(CCO)CCO)n2)cc1 | inactive | inactive | inactive | inactive | inactive | inactive | inactive | inactive | inactive | inactive | inactive | inactive | inactive |  |  |  |  |  | 
CCCCCCOc1cc(C)c(O)c(C)c1C | 31 µM (active) | inactive | inactive | 26 µM (active) |  | inactive | 19 µM (active) | inactive |  |  |  | inactive |  | inactive | inactive | inactive |  |  | 
CCOC(=O)OCC | inactive | inactive | inactive |  | inactive |  | inactive | inactive | inactive | inactive |  | inactive | inactive |  |  |  | inactive | inactive | inactive
CC(C)COCC(CN(Cc1ccccc1)c1ccccc1)N1CCCC1 (configuration not stated) | 26.6 µM (active) | inactive | inactive | inactive |  | inactive | 6.5 µM (active) | inactive |  |  | 26.6 µM (active) | inactive | 29.8 µM (active) | inactive | inactive | inactive | inactive |  | 
CC(C)CC(C)(C)C | inactive | inactive | inactive | inactive | inactive |  |  | inactive |  |  | inactive | inactive | inactive |  |  |  | inactive | inactive | 
